# Test results as given in ChEMBL document CHEMBL1201862, “PubChem BioAssay data set” (2004).
# These assays gave more results; the selection is not random.
# Target: T1, Protein RecA (Mycobacterium tuberculosis) (UniProt P9WHJ3)
# T1 sequence (whole entry): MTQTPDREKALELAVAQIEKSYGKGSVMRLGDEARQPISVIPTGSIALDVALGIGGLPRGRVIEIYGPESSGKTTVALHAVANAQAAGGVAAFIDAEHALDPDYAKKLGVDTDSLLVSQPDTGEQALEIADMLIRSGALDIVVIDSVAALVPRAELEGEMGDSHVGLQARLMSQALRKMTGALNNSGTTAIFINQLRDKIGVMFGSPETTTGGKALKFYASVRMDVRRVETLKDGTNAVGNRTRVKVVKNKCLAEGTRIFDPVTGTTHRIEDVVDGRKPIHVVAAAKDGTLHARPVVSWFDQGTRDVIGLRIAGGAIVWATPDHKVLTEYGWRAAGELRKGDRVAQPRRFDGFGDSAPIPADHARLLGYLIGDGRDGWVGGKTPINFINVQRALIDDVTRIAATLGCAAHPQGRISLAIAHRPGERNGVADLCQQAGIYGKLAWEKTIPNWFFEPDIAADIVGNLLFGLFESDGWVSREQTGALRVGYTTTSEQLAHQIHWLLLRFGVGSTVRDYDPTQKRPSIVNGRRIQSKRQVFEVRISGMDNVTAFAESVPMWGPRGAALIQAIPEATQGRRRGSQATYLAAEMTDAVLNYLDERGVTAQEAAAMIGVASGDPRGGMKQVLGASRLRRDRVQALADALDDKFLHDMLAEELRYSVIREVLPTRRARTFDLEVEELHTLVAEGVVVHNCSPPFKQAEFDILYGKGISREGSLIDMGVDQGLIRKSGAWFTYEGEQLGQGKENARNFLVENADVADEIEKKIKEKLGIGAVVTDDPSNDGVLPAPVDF
# Test: M. tuberculosis H37Rv growth inhibition, dose response, strain H37Rv (AID 489010); call rule not given here;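 also: whole Mycobacterium tuberculosis cells grown in culture and not purified RecA protein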
# Assay type: functional
row,SMILES,IC90
1,Cc1cccc(Cn2nnc3c2C(=O)c2ccccc2C3=O)c1,52.6 µM (active)
2,COc1ccc(N(C(=O)CCl)C(C(=O)NCCc2ccccc2)c2cccs2)cc1 (stereo not drawn),22.9 µM (active)
3,CC(C)(C)C1CCc2sc(C(=O)NNC(=O)CCl)cc2C1 (stereo not drawn),33.3 µM (active)
4,COC(=O)c1c(C)oc2ccc(N(C(=O)c3ccncc3)S(=O)(=O)c3ccc4ccccc4c3)cc12,> 100 µM (active)
5,O=C1NC(=S)N(C2CCCCC2)C(=O)/C1=C/NNC(=O)c1ccccc1O,> 100 µM (active)
6,CC(=O)n1cc(N(C(=O)CCl)c2ccc([N+](=O)[O-])cc2)c2ccccc21,8.94 µM (active)
7,O=C(Cc1ccccc1)c1c[nH]c(C(=O)C(Cl)(Cl)Cl)c1,> 100 µM (active)
8,CN1C(=O)C(=C2CC(c3ccccc3)N(C(=O)CCl)N2)C(=O)N(C)C1=O (stereo not drawn),> 100 µM (active)
9,CN(C1=C(NC(=O)c2ccc(Cl)cc2)C(=O)c2ccccc2C1=O)c1ccccc1,16.7 µM (active)
10,Cc1cc(C)c(S(=O)(=O)/N=C2\C=C(Nc3ccc(C(=O)O)cc3)C(=O)c3ccccc32)c(C)c1,> 100 µM (active)
11,Cc1nn(-c2ccccc2)c(Cl)c1CN(C(=O)CCl)c1cccc2ccccc12,35.5 µM (active)
12,CC(=O)n1cc(N(C(=O)CCl)c2ccc(C)cc2)c2ccccc21,5.03 µM (active)
13,O=C(CCl)N(c1ccc(Cl)cc1)c1c[nH]c2ccccc12,4.5 µM (active)
14,CC(CCc1ccccc1)NC(=O)COC(=O)c1cc(NS(=O)(=O)c2ccc(Cl)c([N+](=O)[O-])c2)ccc1O (stereo not drawn),> 100 µM (active)
15,Cc1sc2ncnc(Sc3nnnn3-c3ccccc3)c2c1C,> 100 µM (active)
16,Cc1ccccc1-n1ncc2c([N+](=O)[O-])cc([N+](=O)[O-])cc21,2.16 µM (active)
17,CCC(C)[C@@H](NC(=O)OC(C)(C)C)c1nnc(S(=O)(=O)Cc2cccc(C)c2)o1 (stereo partly drawn),> 100 µM (active)

row,SMILES,IC90
1,Cc1ccc2c(c1)c1c3n2CCN(C(=O)CCl)C3CCC1 (stereo not drawn),8.43 µM (active)
2,O=C(OCn1ncc(Cl)c(Cl)c1=O)c1cccc(C(F)(F)F)c1,> 100 µM (active)
3,CC1=NNC(=O)C1Cc1c(Cl)cccc1Cl (stereo not drawn),> 100 µM (active)
4,CCCCCCCCCCn1c2c(c(=N)c3c1CCC3)CCC2,3.39 µM (active)
5,CSc1nnc(NC(=O)c2nc(S(=O)(=O)Cc3ccccc3F)ncc2Cl)s1,> 100 µM (active)
6,Cc1ccc(C(=O)Oc2ccc([N+](=O)[O-])cc2)cc1S(=O)(=O)N1CCCCCC1,> 100 µM (active)
7,Cc1ccc(C(=O)OCn2ncc(Cl)c(Cl)c2=O)cc1,> 100 µM (active)
8,Cc1oc2c(c1C(=O)N1CCOCC1)C(=O)c1ccccc1C2=O,35.2 µM (active)
9,Cc1ccc(N(NC(=O)C(O)(c2ccccc2)c2ccccc2)C(=O)CCl)cc1,27.4 µM (active)
10,Cc1nn(-c2ccccc2)c(Cl)c1CN(C(=O)CCl)c1ccc(Cl)cc1,8.54 µM (active)
11,C/C(=N\NC(=O)c1ccncc1)c1cc2ccccc2oc1=O,0.43 µM (active)
12,CC(NC(=O)COC(=O)c1cc(NS(=O)(=O)c2ccc(Cl)c([N+](=O)[O-])c2)ccc1O)C1CC2CCC1C2 (stereo not drawn),> 100 µM (active)
13,Cc1ccc(Sc2ccc(NC(=O)CCl)cc2)cc1C,52.4 µM (active)
14,CCn1nc(/C=C/c2ccccc2)nc2c(=O)n(C)c(=O)nc1-2,15.4 µM (active)
15,Cc1cc(C)cc(Cn2ncc(Cl)c(Cl)c2=O)c1,25.7 µM (active)
16,Cc1oc2c(c1C(=O)NCc1cccnc1)C(=O)c1ccccc1C2=O,< 0.2 µM (active)
